Source: PubChem BioAssay (NCATS)
Results filed as inconclusive are left out. Where a call stands in place of a potency, no number is given. Calls of active or inactive are those of the source. Calls follow the shape of the dose curve; as a rule, active = well fitted curve in the direction sought with a large enough effect; inconclusive = small, poorly fitted or top-dose-only effect, or another doubt; inactive = no such curve, though single readings can be large; an effect the other way counts as inactive or inconclusive.

Assay: qHTS assay to identify small molecule inhibitors of chordoma cells - UCH-2 (AID 1259356)
Conditions: UCH-2 chordoma viability, CellTiter-Glo ATP luminescence, 48 h; series mostly up to 46.1 µM

| Compound | Potency |
| --- | --- |
| NCCc1ccn[nH]1 | inactive |
| CCCCOc1cc(C(=O)NCCN(CC)CC)c2ccccc2n1 | inactive |
| C#C[C@]1(OC(C)=O)CC[C@H]2[C@@H]3CCC4=C[C@@H](OC(C)=O)CC[C@@H]4[C@H]3CC[C@@]21C | inactive |
| CC[C@@H](CO)NCCN[C@@H](CC)CO | inactive |
| CN1CCN(CCCN2c3ccccc3Sc3ccc(S(=O)(=O)N(C)C)cc32)CC1 | inactive |
| CCN1CCN(c2cc3c(cc2F)c(=O)c(C(=O)O)cn3C2CC2)CC1 | inactive |
| Nc1cc(Cl)c(NC2=NCCN2)c(Cl)c1 | inactive |
| CCC(NC(C)C)C(O)c1ccc(O)c(O)c1 (stereo not given) | inactive |
| CCCCCCCCCCCCCCNCCO | inactive |
| CCCOC(C(=O)OC1CCN(C)CC1)(c1ccccc1)c1ccccc1 | inactive |
| CC(=O)Nc1c(I)cc(I)c(C(=O)O)c1I | inactive |
| O=C(Nc1ccc(Cl)c(Cl)c1)C1CC1 | inactive |
| C[C@@H]1CN(CCCn2c3ccccc3c3ccccc32)C[C@H](C)N1 | inactive |
| O=C(N/N=C/c1ccccc1O)c1ccncc1 | inactive |
| C[C@H]1[C@H](NC(=O)/C(=N/OC(C)(C)C(=O)O)c2csc(N)n2)C(=O)N1S(=O)(=O)O (stereo in doubt) | inactive |
| CCCSS/C(CCO)=C(\C)N(C=O)Cc1cnc(C)nc1N | inactive |
| CC1=C(C(=O)OC(C)C)C(c2cccc([N+](=O)[O-])c2)C(C(=O)OC2CN(C(c3ccccc3)c3ccccc3)C2)=C(N)N1 (stereo not given) | inactive |
| O=C(O)CCCCC(=O)O | inactive |

| Compound | Potency |
| --- | --- |
| COc1cc(C(=S)N2CCOCC2)cc(OC)c1OC | inactive |
| COc1cc(-c2ccc(=O)[nH]n2)ccc1OC(F)F | inactive |
| CCN(CC)CCNC(=O)COc1ccc(Cl)cc1 | inactive |
| CN(C/C=C/c1ccccc1)Cc1cccc2ccccc12 | inactive |
| O=C(COc1ccc(Cl)cc1)N1CCN(Cc2ccc3c(c2)OCO3)CC1 | inactive |
| C#C[C@]1(O)CC[C@H]2[C@@H]3CCc4cc(OC5CCCC5)ccc4[C@H]3CC[C@@]21C | inactive |
| C#C[C@]1(O)CC[C@H]2[C@@H]3CCC4=CC(=O)CC[C@@H]4[C@H]3CC[C@@]21C | inactive |
| Oc1ccc(Cl)c2cccnc12 | inactive |
| COc1cccc(OC)c1C(=O)N[C@@H]1C(=O)N2[C@@H]1SC(C)(C)[C@@H]2C(=O)O | inactive |
| C[C@]12CC[C@H]3[C@@H](CCC4=CC(=O)CC[C@@]43C)[C@@H]1CC[C@@H]2C(=O)CO | inactive |
| O=C(O)c1cc2cc(Cc3cccnc3)ccc2o1 | inactive |
| N[C@@H](Cc1cnc[nH]1)C(=O)O | inactive |
| CO/N=C1\CN(c2nc3c(cc2F)c(=O)c(C(=O)O)cn3C2CC2)CC1CN (stereo not given) | inactive |
| COc1cc2c(cc1OC)C(=O)C(CC1CCN(Cc3ccccc3)CC1)C2 (stereo not given) | inactive |
| CC1(C)CCC(NC(=O)[C@@H](N)CCC(=O)O)CC1 | inactive |
| Cc1c(C(N)=O)cc([N+](=O)[O-])cc1[N+](=O)[O-] | inactive |
| O=C(OCC(O)CO)c1ccccc1Nc1ccnc2cc(Cl)ccc12 (stereo not given) | inactive |
| Cc1c(F)c(N2CCNC(C)C2)cc2c1c(=O)c(C(=O)O)cn2C1CC1 (stereo not given) | inactive |

Assay: P-glycoprotein substrates identified in KB-8-5-11 adenocarcinoma cell line, qHTS therapeutic library screen (AID 1346987); also: nearly all actives have a fitted effect of over 65% in size; also: potency is read from the fitted curve at half-maximal effect
Conditions: KB-8-5-11 (P-gp overexpressing) viability, CellTiter-Glo, 72 h; series mostly up to 44.5 µM
Procedure, shortened: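 P-gp-mediated resistance screen: KB-8-5-11 cells treated 72 h with compounds in dose-response. CellTiter-Glo viability.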

| Compound | Potency |
| --- | --- |
| CCCCOc1cc(C(=O)NCCN(CC)CC)c2ccccc2n1 | inactive |
| CCN1CCN(c2cc3c(cc2F)c(=O)c(C(=O)O)cn3C2CC2)CC1 | inactive |
| Nc1cc(Cl)c(NC2=NCCN2)c(Cl)c1 | inactive |
| CCC(NC(C)C)C(O)c1ccc(O)c(O)c1 (stereo not given) | inactive |
| CC(=O)Nc1c(I)cc(I)c(C(=O)O)c1I | inactive |
| C[C@@H]1CN(CCCn2c3ccccc3c3ccccc32)C[C@H](C)N1 | 14.6 µM (active) |
| O=C(N/N=C/c1ccccc1O)c1ccncc1 | inactive |
| CCCSS/C(CCO)=C(\C)N(C=O)Cc1cnc(C)nc1N | inactive |
| O=C(O)CCCCC(=O)O | inactive |
| COc1cc(C(=S)N2CCOCC2)cc(OC)c1OC | inactive |
| COc1cc(-c2ccc(=O)[nH]n2)ccc1OC(F)F | 0.116 µM (active) |
| CCN(CC)CCNC(=O)COc1ccc(Cl)cc1 | inactive |
| CN(C/C=C/c1ccccc1)Cc1cccc2ccccc12 | inactive |
| Oc1ccc(Cl)c2cccnc12 | inactive |
| O=C(O)c1cc2cc(Cc3cccnc3)ccc2o1 | inactive |
| N[C@@H](Cc1cnc[nH]1)C(=O)O | inactive |
| COc1cc2c(cc1OC)C(=O)C(CC1CCN(Cc3ccccc3)CC1)C2 (stereo not given) | 8.2 µM (active) |
| CC1(C)CCC(NC(=O)[C@@H](N)CCC(=O)O)CC1 | inactive |
| Cc1c(C(N)=O)cc([N+](=O)[O-])cc1[N+](=O)[O-] | inactive |
